Assay results from PubChem BioAssay AID1490 (National Center for Advancing Translational Sciences (NCATS), 2009).
In all, about 310,000 compounds went through this assay and about 11,000 (3.5%) were called active. Roughly 4% stayed inconclusive and do not appear here. Many of the other results were omitted from the sample, so actives are more common in it than they were. A number with no mark means an inactive call. Calls come from the whole dose curve; as a rule, active = well fitted inhibition curve with a large enough effect; inconclusive = small, poorly fitted or top-dose-only effect, or another doubt; inactive = no such curve, though single readings can be large or run the other way.

Target: 4'-phosphopantetheinyl transferase ffp (Bacillus subtilis) (UniProt Q9F4F7)
Test: qHTS Assay for Inhibitors of Bacillus subtilis Sfp phosphopantetheinyl transferase (PPTase);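 note: the enzyme is Sfp with the accession as filed and its product quenches rhodamine fluorescence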;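 for largest response in the series, negative = inhibition: 0% = enzyme reaction without inhibitor and -100% = no enzyme wells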
Conditions: Biochemical Sfp PPTase activity
In short: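 With Hepes-Na pH 7.6 buffer containing 10 mM MgCl2, Sfp (15 nM) modified BHQ-2-YbbR (12.5 uM) using rhodamine-CoA (5 uM). Two reads 30 minutes apart at 525/598 nm yielded each well's rate.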
Potency is the fitted concentration of half-maximal effect.

Q: Which largest response in the series, negative = inhibition does the source give for `Cc1cc(F)ccc1NC(=S)NCCc1ccccc1` here?
A: 0.31%

Q: With `NC(=O)CSc1nnc(NC(=O)c2ccc(Br)o2)s1` as the molecule, how does the largest response in the series, negative = inhibition read?
A: 4.59%

Q: `O=C(O)c1cc(S(=O)(=O)N(Cc2ccccc2)c2ccccc2)ccc1Cl` was tested. Which largest response in the series, negative = inhibition did it give?
A: 19%

Q: For `CCOC(=O)C1=NO[C@@]2(C=C(Br)C(=O)[C@H]3O[C@H]32)C1`, which Potency is on record?
A: 31.6 µM (active)

Q: With `Cc1ccc(S(=O)(=O)C(C#N)c2nc3ccccc3nc2N2CCCC2)cc1C` (stereo unspecified) as the molecule, how does the Potency read?
A: 50.1 µM (active)

Q: Which largest response in the series, negative = inhibition does the source give for `Nc1nc(Nc2ccccc2)nc(NCCO)c1[N+](=O)[O-]` here?
A: 13.5%

Q: Which Potency does the source give for `CC(C)CCN1NC2(CCC(C)CC2)NC1=S` (stereo unspecified) here?
A: 79.4 µM (active)

Q: `O=C(CN1CCOCC1)Nc1cc(Cl)ccc1Cl` was tested. Which largest response in the series, negative = inhibition did it give?
A: 2.24%

Q: How did the largest response in the series, negative = inhibition turn out when `CC(CC(=O)N1CCN(c2ccccc2)CC1)c1ccccc1` (stereo unspecified) was run?
A: 3.18%

Q: For `COc1ccc(C(=O)NC2CC(C)(C)NC(C)(C)C2)cc1OC`, which largest response in the series, negative = inhibition is on record?
A: 0.887%

Q: For `Cc1cccc(C)c1NC(=O)CSc1nc2c([nH]1)c(=O)n(C)c(=O)n2C`, which largest response in the series, negative = inhibition is on record?
A: -3.14%

Q: `Cn1cc(C(=O)c2ccc(Cl)cc2Cl)cc1C(=O)NN` was tested. Which largest response in the series, negative = inhibition did it give?
A: 10.1%

Q: Which Potency does the source give for `COc1c(O)cc2oc(-c3ccc(O)c(O)c3)cc(=O)c2c1O` here?
A: 50.1 µM (active)

Q: Which largest response in the series, negative = inhibition does the source give for `O=C(CCCN1C(=O)/C(=C\c2ccccc2)SC1=S)Nc1ccccc1O` here?
A: 17.9%

Q: `Fc1ccc(OCc2nn3c(Cn4nnc5ccccc54)nnc3s2)cc1` was tested. Which Potency did it give?
A: 15.8 µM (active)

Q: With `Cc1ccc(C)c(NC(=S)NNC(=O)c2csc(C)c2)c1` as the molecule, how does the largest response in the series, negative = inhibition read?
A: 9.77%

Q: Which largest response in the series, negative = inhibition does the source give for `COc1ccc(NS(=O)(=O)c2cccc3nsnc23)cc1Cl` here?
A: 13.3%

Q: `CC(NCc1cccs1)C(=O)Nc1cc(Cl)cc(Cl)c1` (stereo unspecified) was tested. Which largest response in the series, negative = inhibition did it give?
A: -16.2%

Q: How did the largest response in the series, negative = inhibition turn out when `O=C(c1cn(-c2ccccc2)nc1-c1cc2ccccc2oc1=O)N1CCOCC1` was run?
A: -5.03%

Q: How did the largest response in the series, negative = inhibition turn out when `Cc1nn(-c2ccccc2)c(Cl)c1/C=N/NC(=O)c1nn(C)cc1[N+](=O)[O-]` was run?
A: -3.09%

Q: Which Potency does the source give for `Cc1ccc(CNC(=O)C2(C(F)(F)F)C/C(=C\CCO)CCCO2)o1` (stereo unspecified) here?
A: 50.1 µM (active)

Q: For `CC(=O)C1=C(C)NC(=O)NC1c1ccc2c(c1)OCO2` (stereo unspecified), which largest response in the series, negative = inhibition is on record?
A: 0.489%

Q: With `Cc1ccc(C2CC2C(=O)NN)cc1` (stereo unspecified) as the molecule, how does the largest response in the series, negative = inhibition read?
A: 6.91%

Q: Which largest response in the series, negative = inhibition does the source give for `COc1ccc(C(=O)Nc2c(N)nc(SCC(=O)Nc3ccc(C(C)=O)cc3)[nH]c2=O)cc1` here?
A: -14.5%

Q: How did the Potency turn out when `COc1c2c(cc3occ(-c4ccc5c(c4)OCO5)c(=O)c13)OC(C)(C)C=C2` was run?
A: 39.8 µM (active)

Q: For `Cc1ccc(NS(=O)(=O)c2cn(C)c(=O)n(C)c2=O)c(C)c1`, which largest response in the series, negative = inhibition is on record?
A: 8.01%

Q: `CC(NS(=O)(=O)c1ccc(Br)cc1)C(=O)NCC1CCCO1` (stereo unspecified) was tested. Which largest response in the series, negative = inhibition did it give?
A: 16.5%

Q: With `Nc1ccccc1Sc1ccc(C(F)(F)F)cc1[N+](=O)[O-]` as the molecule, how does the largest response in the series, negative = inhibition read?
A: 4.01%

Q: With `COc1cc(Cl)ccc1OCc1cc(C(=O)N2CC[C@@H]3CCCC[C@H]3C2)no1` as the molecule, how does the largest response in the series, negative = inhibition read?
A: -14.4%

Q: How did the largest response in the series, negative = inhibition turn out when `COc1ccc(CNC(=O)C2CCN(S(=O)(=O)c3ccc(SC)cc3)CC2)cc1` was run?
A: 8.97%

Q: How did the largest response in the series, negative = inhibition turn out when `COCCNC(=O)c1ccc(Cn2c(SCC(=O)NCC3CCCO3)nc3ccc(Br)cc3c2=O)cc1` (stereo unspecified) was run?
A: -12.8%

Q: `Cn1c(SCC(=O)Nc2ccc(Br)cc2F)nnc1-c1ccco1` was tested. Which largest response in the series, negative = inhibition did it give?
A: 1.27%

Q: With `COc1ccc(NS(=O)(=O)c2ccc(N3CCN(CCO)CC3)c([N+](=O)[O-])c2)cc1` as the molecule, how does the largest response in the series, negative = inhibition read?
A: -0.783%

Q: Which largest response in the series, negative = inhibition does the source give for `N=c1c2c(-c3ccccc3)c(-c3ccccc3)oc2ncn1Cc1ccco1` here?
A: -5.12%

Q: `COc1ccccc1C(=O)NN1C(=O)C2C3C=CC(O3)C2C1=O` (stereo unspecified) was tested. Which Potency did it give?
A: 56.2 µM (active)

Q: `CCc1ccc(S(=O)(=O)N/N=C\c2ccc([N+](=O)[O-])o2)cc1` was tested. Which Potency did it give?
A: 56.2 µM (active)

Q: For `Cc1cc(C)nc(N/N=C/c2c(C)oc3ccccc23)n1`, which largest response in the series, negative = inhibition is on record?
A: -2.54%

Q: For `C=CCn1c(SCC(=O)Nc2nc3ccccc3s2)nnc1-c1ccccc1O`, which largest response in the series, negative = inhibition is on record?
A: -3.27%

Q: How did the largest response in the series, negative = inhibition turn out when `O=C(Cc1ccc(Br)cc1)NCCN1CCOCC1` was run?
A: 14.6%

Q: For `Cc1n[nH]c(C)c1S(=O)(=O)N1CCCC(C(=O)Nc2ccc(Br)cc2)C1` (stereo unspecified), which largest response in the series, negative = inhibition is on record?
A: 15.6%

Q: With `O=C(CSc1nnc(-c2cccs2)n1-c1ccccc1)NCc1ccco1` as the molecule, how does the largest response in the series, negative = inhibition read?
A: 14.2%

Q: With `N#Cc1c(-c2ccc(Cl)cc2)c2c([nH]c1=S)CCCC2` as the molecule, how does the largest response in the series, negative = inhibition read?
A: -5.85%

Q: Which largest response in the series, negative = inhibition does the source give for `Cc1sc2nc(SCCO)n(-c3ccccc3)c(=O)c2c1C` here?
A: 27.7%

Q: Which largest response in the series, negative = inhibition does the source give for `COc1ccc(-c2c(C#Cc3ccccc3)c3ccccc3n2C)cc1` here?
A: -20.7%

Q: Which largest response in the series, negative = inhibition does the source give for `O=C(Nn1cnnc1)c1ccc([N+](=O)[O-])cc1` here?
A: 13.2%

Q: `COC(=O)c1ccccc1NC(=S)NC(=O)c1ccccc1F` was tested. Which largest response in the series, negative = inhibition did it give?
A: 10.1%
